VP16 counter = inhibits Gal4-VP16 luciferase reporter, ROR gamma counter-screen. hit rate 3.5% among 310,000. Potency, µM (doses to about 53.6 µM), actives largely listed as inhibitors. Drosophila S2 Gal4-VP16 UAS-luciferase, luminescence, 20 h;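 note: Gal4-VP16 expression switched on by copper sulfate through the metallothionein promoter; nearly all actives have a fitted effect of over 50% in size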
IL-1B inflam inh = inflammasome signaling inhibition, IL-1 beta readout; THP-1 LPS/ATP IL-1B secretion, AlphaLISA, 16 h; hits give low values; activity change, % at 57.5 µM; hit rate 4.7% among 360,000; AID 743279; in the data active = activity change below about -50%; inconclusive = mostly about -30% to -49%
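THP-1 cells pretreated 1 hr with compounds (up to 57.5 uM final), then stimulated with LPS (250 ng/mL final) plus ATP (1.25 mM final); secreted IL-1B measured by AlphaLISA after 16 hr, decreased signal indicating inhibition.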
SW480 rereplic = DNA re-replication induction in SW480 cells; SW480 DNA re-replication, Hoechst DNA content imaging, 48 h; Potency, µM (top dose mostly 46.1 µM), usual class: activators; AID 624297; hit rate 1.8% among 340,000; note: nearly all actives have a fitted effect of over 55% in size
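250 cells/well; 23 nL cpd via pin tool; 48 hr, 37 C, 5% CO2; Hoechst 40 min; imager read of total nuclear intensity, ex 405/em 500-530 nm.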
RORgamma inh = blocks mouse ROR gamma transcriptional activity; P51450; Drosophila S2 Gal4-RORgamma UAS-luciferase reporter, 20 h; Potency, µM (doses to about 53.6 µM), hits mostly inhibitors; hit rate 5.4% among 310,000; AID 2551; note: nearly all actives have a fitted effect of over 60% in size
Target sequence (P51450 whole entry, looked up, the tested form may be a part): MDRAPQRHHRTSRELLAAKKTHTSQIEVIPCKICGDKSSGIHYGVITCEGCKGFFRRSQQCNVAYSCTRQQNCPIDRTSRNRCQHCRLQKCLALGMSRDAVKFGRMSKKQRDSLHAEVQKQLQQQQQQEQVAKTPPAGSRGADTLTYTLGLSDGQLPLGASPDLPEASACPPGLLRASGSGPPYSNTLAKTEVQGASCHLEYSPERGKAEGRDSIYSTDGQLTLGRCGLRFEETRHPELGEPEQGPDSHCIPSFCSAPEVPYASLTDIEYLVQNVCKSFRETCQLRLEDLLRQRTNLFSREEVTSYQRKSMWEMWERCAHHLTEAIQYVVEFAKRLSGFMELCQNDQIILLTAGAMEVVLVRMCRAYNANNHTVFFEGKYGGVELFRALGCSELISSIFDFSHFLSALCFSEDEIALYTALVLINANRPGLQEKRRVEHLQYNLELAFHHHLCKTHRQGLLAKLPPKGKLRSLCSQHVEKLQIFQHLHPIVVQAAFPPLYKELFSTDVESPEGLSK
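Stably transfected Drosophila Schneider cells are the test system, with ROR gamma fused to Gal4 and luciferase under UAS control; luminescence is read after 20 hr of 700 uM copper sulfate induction at ambient temperature.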
MCF10A rereplic = inducers of DNA re-replication in MCF 10A breast cells | Potency, µM (highest dose often 46.1 µM), usual class: activators | MCF 10A DNA re-replication, Hoechst nuclear intensity, 48 h | hit rate 2.9% among 350,000; note: nearly all actives have a fitted effect of over 50% in size
Each line names hits and unclear results; the compound was inactive in the other large screens. A selection: hits, their analogues and other compounds. The true share with any hit is near 11%. Unless noted, calls come from the whole dose curve; as a rule, active = well fitted curve in the direction sought with a large enough effect; inconclusive = small, poorly fitted or top-dose-only effect, or another doubt; inactive = no such curve, though single readings can be large; an effect the other way counts as inactive or inconclusive.

CCOC(=O)N1CCN(C(=O)c2cn(CC)c3ccc(S(=O)(=O)N4CC(C)CC(C)C4)cc3c2=O)CC1 (centres undefined)	MCF10A rereplic 2.3µM
Cc1ccc(SCCNC(=O)c2ccc(C)c(S(=O)(=O)Nc3ccccc3C)c2)cc1	IL-1B inflam inh -67, SW480 rereplic inconclusive, RORgamma inh inconclusive
OCC1(CCOc2ccccc2)CCN(Cc2ccccc2OC(F)F)CC1	IL-1B inflam inh -79
CO[C@H]1COC(=O)[C@H](C)COC(=O)C/C=C\[C@@H](C)[C@H](OC)COC(=O)C/C=C\[C@@H]1C	none (no result: IL-1B inflam inh, SW480 rereplic, MCF10A rereplic)
CC1=NN(c2nc(C)cc(C)n2)C(=O)C1CCC(C)C (centres undefined)	VP16 counter 7.94µM, SW480 rereplic inconclusive, RORgamma inh 2µM
Cn1cncc1C#Cc1c(C=O)n(C)c2ccccc12	MCF10A rereplic inconclusive (no result: VP16 counter, RORgamma inh)
C=CCOc1cccc(C(=O)Nc2ncn[nH]2)c1	VP16 counter inconclusive, RORgamma inh 22.4µM
CC(C)C(=O)N1CCN(CCN2C(=O)c3cccc4cccc(c34)C2=O)CC1	none
CC12CCC(C(=O)NNc3ccccc3)(C(=O)C1=O)C2(C)C (centres undefined)	MCF10A rereplic 16.4µM
O=C(O)c1ccccc1NS(=O)(=O)c1cccc(-n2sc3ccccc3c2=O)c1	VP16 counter inconclusive, IL-1B inflam inh -93, SW480 rereplic inconclusive, MCF10A rereplic 15µM
CCCn1cc(S(=O)(=O)c2ccccc2)c(=O)c2cc(CC)ccc21	IL-1B inflam inh -50
CCCCCCc1cc2cc(C(=O)Nc3ccc(OC)cc3)c(=O)oc2cc1O	SW480 rereplic 15µM, MCF10A rereplic 0.73µM
O=C(Cn1cnc([N+](=O)[O-])n1)N/N=C/c1cccc2ccccc12	none
O=C(Nc1nc2c(s1)CCCC2)c1cc2n(n1)C(C(F)(F)F)CC(C1CC1)N2 (centres undefined)	IL-1B inflam inh -59.6
CCCCCCCCNCCS(=O)(=O)NCc1ccccc1	IL-1B inflam inh -52.5 (no result: VP16 counter, RORgamma inh)
CCOc1cc(/C=N/NC(=O)c2cc3c(ccc4ccccc43)o2)ccc1O	IL-1B inflam inh -51, SW480 rereplic inconclusive, RORgamma inh inconclusive, MCF10A rereplic inconclusive
Cn1cc(C(=O)N/N=C/c2c(O)ccc3ccccc23)ccc1=O	MCF10A rereplic 26µM
CNc1nc(Nc2ccc([N+](=O)[O-])cc2)nc(OCC(F)(F)F)n1	VP16 counter inconclusive, MCF10A rereplic inconclusive
COC(=O)C1=C(O)/C(=C\c2ccc(OCC(=O)Nc3ccc(OC)cc3)cc2)N=C1C	SW480 rereplic 15µM, MCF10A rereplic inconclusive
CCCc1nc2ccccc2n1C(CCSC)C(=O)NC(C)(C)C (centres undefined)	none (no result: VP16 counter, SW480 rereplic, RORgamma inh, MCF10A rereplic)
COc1cc(-c2cnc3c(NC(C)=O)cc(-c4ccc(N5CCN(C)CC5)cc4)cn23)cc(OC)c1OC	IL-1B inflam inh -87.1 (no result: VP16 counter, SW480 rereplic, RORgamma inh, MCF10A rereplic)
COc1ccccc1NC(=S)NNC(=S)Nc1ccc(OC(F)F)cc1	IL-1B inflam inh -86, MCF10A rereplic inconclusive
CCOC(=O)c1ccc(-c2c(C(=O)OCC)oc3cc(O)c(CC)cc3c2=O)o1	VP16 counter inconclusive, RORgamma inh 3.2µM
Brc1ccc(C2Nc3cccc4cccc(c34)N2)o1	IL-1B inflam inh -77.3, MCF10A rereplic 14.6µM
COc1ccc2[nH]c3c(c2c1)CCN1C(=O)C(CC(=O)NCc2ccc(OC)c(OC)c2)C[C@H](C(=O)N2CCCCC2)[C@@]31CCc1ccccc1 (some centres undefined)	none (no result: VP16 counter, RORgamma inh)
COc1ccc(-c2cnc(NCc3cc4c(cc3[N+](=O)[O-])OCO4)n2C)cc1	IL-1B inflam inh -51.5
Cc1ccc2nc(C3CCN(S(=O)(=O)c4ccc5ccccc5c4)CC3)[nH]c2c1	IL-1B inflam inh -69
CC(=O)N(C)c1ccc(NC(=O)Cc2cccs2)cc1	none
COc1cc(/C=N/Nc2ccc([N+](=O)[O-])cn2)cc(OC)c1O	SW480 rereplic 16µM, MCF10A rereplic 21µM
Cc1ccc(S(=O)(=O)Nc2ccc(Cl)cc2)cc1NC(=O)c1cc2c(s1)CCCC2	IL-1B inflam inh -64, RORgamma inh inconclusive, MCF10A rereplic inconclusive
O=c1[nH]c(SCc2ccc(OC(F)(F)F)cc2)nc2c1CCC2	none (no result: VP16 counter, SW480 rereplic, RORgamma inh, MCF10A rereplic)
CCN(CC)S(=O)(=O)c1cc(NC(=O)C(C)N2CCN(Cc3ccc4c(c3)OCO4)CC2)ccc1C (centres undefined)	SW480 rereplic 14.6µM, MCF10A rereplic inconclusive
O=C(O)c1cc(N/N=C/c2c(O)ccc3ccccc23)ccc1Cl	none
CCCCNC(=O)C1(C)CCN1C(=O)c1cc(F)ccc1C (centres undefined)	none (no result: VP16 counter, SW480 rereplic, RORgamma inh, MCF10A rereplic)
CC[C@]12c3[nH]c4ccccc4c3CCN1C(=O)C(CC(=O)NCCC1=CCCCC1)C[C@@H]2C(=O)N1CCN(C(=O)C2CC2)CC1 (some centres undefined)	none (no result: VP16 counter, RORgamma inh)
COc1cc(/C=C(\C#N)c2nc3ccc(C)cc3[nH]2)cc([N+](=O)[O-])c1O	SW480 rereplic inconclusive
CC(=O)Nc1ccc(NC(=O)c2c([N+](=O)[O-])c(C(C)(C)C)nn2C)cc1	MCF10A rereplic inconclusive (no result: IL-1B inflam inh)
O=C(Nc1ccc2c(c1)OCCO2)C(c1ccccc1)n1c(=O)c(-c2ccco2)nc2ccccc21 (centres undefined)	none (no result: VP16 counter, SW480 rereplic, RORgamma inh, MCF10A rereplic)
O=C(NCc1ccc2c(c1)OCO2)c1ccco1	none
O=c1[nH]c(=O)n(CCCc2ccccc2)cc1-c1ccccc1	none (no result: VP16 counter, RORgamma inh)
CCC1CCC(N2CCN(c3cccc(OC)c3)CC2)CC1 (centres undefined)	MCF10A rereplic 5.17µM
CCC(=O)N1CCC2(CC1)Oc1ccc(F)cc1C(=O)C21CC(c2ccc(Cl)cc2)=NO1 (centres undefined)	IL-1B inflam inh inconclusive
CN(C)CCNC(=O)c1cccc(-c2cnc3c(NC=O)cc(-c4cc(F)c(F)c(F)c4)cn23)c1	none (no result: VP16 counter, SW480 rereplic, RORgamma inh, MCF10A rereplic)
COc1cc(F)ccc1-c1csc(C(C)(O)c2ccc(F)c(F)c2)n1 (centres undefined)	none (no result: VP16 counter, SW480 rereplic, RORgamma inh, MCF10A rereplic)
COCc1[nH]nc2c1C(c1ccsc1)C(C#N)=C(N)O2 (centres undefined)	none
Cc1[nH]nc2c1C(c1ccco1)C(C#N)=C(N)O2 (centres undefined)	RORgamma inh inconclusive
CCc1nc2ccc(C(=O)N3CCCC(C(N)=O)C3)cn2c1N(C=O)CC (centres undefined)	none (no result: VP16 counter, SW480 rereplic, RORgamma inh, MCF10A rereplic)
NNc1ncnc2sc3c(c12)CCC3	VP16 counter 3.98µM, SW480 rereplic inconclusive, RORgamma inh 3.16µM, MCF10A rereplic inconclusive
CCOCCCN1CN(Cc2ccco2)CNC1=S	RORgamma inh 11.2µM
CC(=O)NC1=C(NC2CCS(=O)(=O)C2)C(=O)c2ccccc2C1=O (centres undefined)	VP16 counter 18µM, SW480 rereplic 18µM, RORgamma inh inconclusive, MCF10A rereplic inconclusive
COc1ccc(NS(=O)(=O)c2ccc(C)c(NC(=O)NC3CCCCC3)c2)cc1	IL-1B inflam inh -73.6, RORgamma inh inconclusive, MCF10A rereplic inconclusive
CCCC(=O)Nc1nc(C(=O)OCC)cs1	none
COc1ccc(Oc2ncc3nc(C)c(=O)n(C4CC4)c3n2)cc1	none (no result: IL-1B inflam inh, SW480 rereplic, MCF10A rereplic)

Source: PubChem (National Center for Advancing Translational Sciences (NCATS))
